Screens from PubChem.
MITF act: activators of MITF-driven TRPM1 promoter reporter, primary screen, cell-based, SK-MEL-5, luciferase, single point; SK-MEL-5 TRPM1-promoter luciferase, 24 h; % of positive control, neutral wells = 0; activation, % at 12.5 µM; 0.75% of 300,000 active; AID 588334, 2011;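 active means mean activation of at least 80% with every replicate also reaching 80%; inconclusive means mean reaches 80% but some replicate falls short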;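 further: 0% = neutral control wells and 100% = parthenolide positive control wells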
esBAF inh: Bmi1 luciferase reporter increase in mESCs, primary screen, esBAF inhibitor project, mouse ES cells, Bmi1 luciferase knock-in, single point; AID 602393, 2012; 24 h; 100% = twice the neutral-well signal; reporter increase, % at 12.5 µM; 2% of 350,000 active; in the data active means activation above about 40%; inconclusive means no clear call, values can overlap the other calls;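 further: 0% = median of the plate's neutral control wells and 100% = double that signal; a rise in the Bmi1 reporter signal indicates esBAF inhibition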
PAX8 reporter: inhibitors of PAX8-driven TPO luciferase reporter, primary screen, RMG-I cells, single concentration. SteadyGlo, 24 h. inhibition, % at 12.6 µM. 1.2% of 360,000 active;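 active means mean replicate inhibition at least 60% with every replicate also reaching 60%; inconclusive means only one of the two criteria is met; inactive means mean below 60% and not all replicates reaching 60%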;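 further: luciferase light reporting Pax8 driven TPO promoter activity; plate controls were median of neutral control wells for no effect and mitoxantrone controls for full effect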
EWS-Fli inh: EWS/Fli-driven NR0B1 reporter inhibitors, primary screen, A673 cells, NR0B1 luciferase, luminescence, MLPCN library | viability-normalised | inhibition, % at 12.6 µM | 0.67% of 350,000 active;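 active means mean inhibition of at least 50% after viability correction, with every replicate also passing that limit; inconclusive means mean reaches 50% but only one of two replicates passes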;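 further: firefly luciferase signal divided by Alamar Blue viability fluorescence both relative to DMSO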
TRPM1 prom inh: inhibitors of MITF-dependent TRPM1 promoter reporter, primary screen, cell-based, SK-MEL-5, single point, luciferase; SK-MEL-5 TRPM1 promoter luciferase, 24 h; inhibition, % at 12.5 µM; 0.83% of 330,000 active; AID 488899, 2010;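 active means mean inhibition across replicates of 60% or more, whatever share of single replicates reaches that level; inconclusive means some that reach 60%, reason not given; inactive means mean inhibition across replicates below 60%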
Wnt act: Wnt/beta-catenin pathway activators, primary screen, cell-based, plate reader, single point; Wnt/beta-catenin reporter cell assay, activator; activation, % at 9.35 µM; 1.2% of 300,000 active; AID 743398, 2014; in the data active means activation above about 30%, passing the limit was not always enough; inconclusive means no clear call, values can overlap the other calls;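 further: 0% = neutral control wells and 100% = positive control wells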
Numbers without * were called inactive; ? = inconclusive; nt = no result given. Sampled rows, rich in hits. Any-hit rate of the full collection: about 4%.

SMILES | MITF act | esBAF inh | PAX8 reporter | EWS-Fli inh | TRPM1 prom inh | Wnt act
C[C@H](CO)N1C[C@H](C)[C@H](CN(C)C(=O)Cc2ccccc2)OCCCC[C@H](C)Oc2ccc(NC(=O)Nc3ccc(C(F)(F)F)cc3)cc2C1=O | nt | -2.6 | 59.4 | -0.1 | nt | nt
CCOC(=O)C1(Cc2cccc(OC)c2)CCCN(C(=O)CSC)C1 (stereo unspecified) | nt | 58.6* | -37.2 | -78.6 | -51.8 | 10.4
O=C(NCCC1CCCCN1S(=O)(=O)c1ccccc1)C(=O)NCc1ccncc1 (stereo unspecified) | -9.0 | 10.4 | 67.9* | 4.1 | 10.5 | -1.4
C/C=C/c1ccc([C@@H]2[C@@H](CO)N(C(=O)C3CCCC3)C23CN(C(=O)NC(C)C)C3)cc1 | nt | nt | -10.6 | -0.2 | nt | nt
CO[C@H]1CN(C)C(=O)c2ccc(NC(=O)Nc3ccc(Cl)c(Cl)c3)cc2OC[C@H](C)NC[C@@H]1C | nt | 4.2 | 30.1 | 69.3* | nt | nt
CCOc1ccc(-n2c(=S)sc3c(=O)[nH]c(SCC(=O)NCC4CCCO4)nc32)cc1 (stereo unspecified) | 12.4 | nt | 109.9* | 1.0 | -18.4 | 0.7
COc1cccc(NC(=O)N(C)C[C@H]2Oc3cc(C#Cc4ccncc4)ccc3S(=O)(=O)N([C@H](C)CO)C[C@H]2C)c1 | nt | 13.1 | 66.2* | 5.8 | nt | -4.5
CN(C)/N=C/C=C1\CCC/C(=C/c2cccs2)C1=O | 53.3 | 35.9 | -141.7 | -143.0 | -58.8 | 51.7*
Cc1ccc2c(c1)Sc1c(ccc3ccccc13)N2 | 7.7 | 51.2* | -126.8 | -207.8 | -7.0 | 46.3*
Cc1noc(C)c1S(=O)(=O)Nc1ccc2c(c1)C(=O)N([C@H](C)CO)C[C@H](C)[C@H](CN(C)Cc1ccc3c(c1)OCO3)OCCCC[C@@H](C)O2 | nt | -7.9 | -52.7 | -9.2 | nt | nt
CCOC(=O)CSC1=NC(=O)/C(=C\c2ccc(OC(C)=O)cc2)S1 | -78.3 | -1.6 | nt | nt | 78.7* | nt
Cc1ccc(C(=O)N=c2sccn2C)cc1S(=O)(=O)N1CCOCC1 | 99.4* | 62.7* | -167.3 | -105.8 | -104.0 | 8.9
Cc1noc(C)c1NC(=O)N(C)C[C@@H]1Oc2ccc(NS(=O)(=O)c3c(C)noc3C)cc2CC(=O)N([C@H](C)CO)C[C@H]1C | nt | -0.6 | -11.6 | -6.6 | nt | nt
CCS(=O)(=O)N1CCC2(CC1)CN(C(=O)Cc1ccccn1)[C@H](CO)c1[nH]c3cc(OC)ccc3c12 | nt | nt | -15.2 | nt | nt | nt
Clc1ccccc1-c1nc(-c2ccccc2)n[nH]1 | 48.7 | 36.6 | -170.5 | nt | -47.7 | 63.6*
O=C(NNc1nc2ccccc2s1)Nc1ccc(Cl)c(Cl)c1 | -4.5 | nt | 64.4* | 2.9 | 12.1 | -5.1
CO[C@H]1O[C@H](CO)[C@@H](OC(=O)Nc2cccc(F)c2)[C@H](OC(=O)Nc2ccccc2)[C@@H]1OC(=O)Nc1ccccc1 | nt | nt | 10.4 | 2.1 | nt | nt
O=C(Nc1ccc2c(c1)[C@@H]1C[C@H](CC(=O)N3CCc4ccccc4C3)O[C@H](CO)[C@@H]1O2)Nc1ccccc1F | nt | 12.6 | 25.3 | -1.5 | nt | nt
CN1CCN(c2ccc(-c3ccnn3C(=O)Nc3ccccc3)cc2)CC1 | 48.8 | nt | -90.4 | -37.1 | -48.5 | 44.1*
CCn1cc(C(=O)Nc2ccccc2C(=O)OC)cn1 | nt | 2.2 | 13.3 | 8.6 | nt | -2.2
O=C(CNc1cccc([N+](=O)[O-])c1)N/N=C/c1ccc([N+](=O)[O-])o1 | -75.9 | -4.2 | 49.4 | 25.7 | 77.9* | -19.0
COc1ccc2c3c(n(C)c2c1)[C@H](CO)N(C(=O)C1CCCC1)CC31CCN(C(=O)CC2CC2)CC1 | nt | nt | 15.9 | 8.9 | nt | nt
C[C@@H]1CN([C@H](C)CO)C(=O)c2cc(C#CCc3ccccc3)cnc2O[C@H]1CN(C)Cc1cccnc1 | nt | -1.5 | nt | 5.5 | nt | nt
CN1[C@@H]2c3ccc(-c4cccnc4)c(=O)n3C[C@@H]2[C@@H](CO)[C@@H]1C(=O)NCC1CCCCC1 | nt | -2.9 | nt | -6.0 | nt | nt
C=C(C)COc1ccc(-c2n[nH]c(C)c2-c2ccc(OC)c(OC)c2)c(O)c1 | -23.6 | -16.3 | 27.5 | 61.5* | 22.9 | -2.6
SMILES | MITF act | esBAF inh | PAX8 reporter | EWS-Fli inh | TRPM1 prom inh | Wnt act
CC(C)(C)c1ccc(-c2cc(-c3ccccc3O)[nH]n2)cc1 | -3.7 | -31.7 | -76.9 | 22.2 | 8.2 | -2.3
COCCSc1nnc(NC(=O)CCS(=O)(=O)c2ccccc2)s1 | nt | -3.6 | 80.1* | -15.6 | 1.8 | -2.2
CCCCCCN(C(=O)CCCN1C(=O)NC(c2ccc(-c3ccccc3)cc2)C(C(=O)OCc2ccccc2)=C1C)C(C)C(=O)NCCCC (stereo unspecified) | -5.7 | 2.7 | 98.6* | -0.5 | 6.0 | -3.6
COc1cc(-c2nc(Cc3ccccc3Cl)no2)cc(OC)c1OC | 6.0 | 1.5 | nt | nt | -7.4 | nt
O=[N+]([O-])c1cc(/C=N/N2CCN(c3ccccc3)CC2)ccc1Cl | 63.8 | nt | 23.6 | -33.1 | -63.9 | -0.2
Cc1cccc(C(=O)N=c2sccn2C)c1[N+](=O)[O-] | 100.4* | 56.5* | -96.3 | -85.9 | -94.9 | 6.3
C[C@H]1CCCCO[C@H](CN(C)Cc2ccc(C(F)(F)F)cc2)[C@@H](C)CN([C@@H](C)CO)C(=O)c2cc(NS(=O)(=O)c3ccc(Cl)cc3)ccc2O1 | nt | -8.1 | 92.6* | 13.8 | nt | nt
CCOC(=O)/C=C/[C@H]1CC2(CCO1)SCCCS2 | 71.3 | 55.4* | -101.8 | -2.8 | -76.5 | 25.9
Cc1cccc(S(=O)(=O)N2CC[C@@H]3[C@H]2c2cc(-c4ccccc4F)ccc2N(C)[C@H]3CO)c1 | nt | 2.2 | 13.8 | -7.3 | nt | nt
NC(=O)[C@@H]1CC2(CC(c3cccc(NC(=O)CC(c4ccccc4)c4ccccc4)c3)=NO2)CN1C(=O)COc1ccc(Cl)cc1 (stereo partly specified) | -4.5 | -0.8 | 76.9* | 4.0 | 4.3 | -8.8
CCOC(=O)Nc1ccc(OC(=O)Oc2ccc(NC(=O)OCC)cc2)cc1 | 19.6 | nt | -19.5 | 8.0 | -17.4 | -4.6
O=C(/C=C/c1ccco1)NC(=S)Nc1cc(-c2nc3ccccc3s2)ccc1Cl | -9.2 | nt | -91.0 | -2.7 | 9.4 | 49.6*
COc1ccc(S(=O)(=O)N(C)C[C@@H]2OCCCC[C@H](C)Oc3ccc(NS(=O)(=O)c4ccccc4)cc3C(=O)N([C@H](C)CO)C[C@H]2C)cc1 | nt | 4.8 | 75.9* | -33.8 | nt | nt
CCC/C(=C1/c2ccccc2C(=O)N1c1ccccc1)c1ccc2[nH]ccc2c1 | -24.6 | -14.1 | 16.5 | 38.1 | 29.6 | -6.6
CC(C)c1ccc(NC(=O)c2csnn2)cc1 | 84.2* | -12.1 | nt | -30.1 | -83.1 | 20.0
CCn1c(=N)n(CC(=O)OC)c2ccccc21 | -8.6 | 0.6 | nt | nt | 9.4 | nt
Cc1c(Nc2ccc3nonc3c2[N+](=O)[O-])c(=O)n(-c2ccccc2)n1C | -3.2 | nt | 1.1 | -9.6 | 5.5 | 0.4
COCc1nc2oc3ccccc3c(=O)c2cc1C(=O)OC | 88.1* | 48.2* | -169.6 | -85.3 | -83.9 | 17.4
CCOC(=O)c1c(Nc2ccccc2)sc(/C=C2\C=Nc3ccccc32)c1O | -7.1 | -7.9 | nt | nt | 5.5 | nt
COc1ccc(-c2nnc(SCc3csc(N)n3)n2C)cc1 | 6.8 | 5.7 | nt | nt | -5.6 | nt
COc1ccc(S(=O)(=O)N(C)C[C@H]2OCCCC[C@H](C)Oc3ccc(NS(=O)(=O)c4ccc(Cl)cc4)cc3C(=O)N([C@H](C)CO)C[C@H]2C)cc1 | nt | nt | -0.6 | 9.5 | nt | nt
